Gal4-VP16 FLuc = counter-screen for ROR gamma inhibitors: Gal4-VP16 reporter. hit rate 3.5% among 310,000. Drosophila S2 Gal4-VP16 UAS-luciferase, luminescence, 20 h. Potency, µM (highest dose often 53.6 µM), without a hit: at the highest dose activity, negative = inhibition, actives largely listed as inhibitors;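 further: Gal4-VP16 expression switched on by copper sulfate through the metallothionein promoter; potency means the concentration at half of the fitted maximal effect; nearly all actives have a fitted effect of over 50% in size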
LDHA block = blocks human lactate dehydrogenase A; activity change, % (values are at about 110 or 230 µM); purified LDHA, NADH/diaphorase-resazurin fluorescence; stronger effect = lower value; AID 1347041; P00338; hit rate 0.15% among 480,000; in the data active means activity change below about -30%; inconclusive means mostly about -25% to -30%;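 further: plate controls were DMSO wells for no effect and wells without enzyme for full effect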
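Resorufin fluorescence (ex540/em590), read at 0 and 20 min after diaphorase/resazurin addition, reports the NADH left after a 5 min room-temperature reaction of 2 nM human LDH5 with 0.06 mM NADH and 0.2 mM pyruvate.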
IL-1B inflam inh = inflammasome signaling inhibition, IL-1 beta readout. THP-1 LPS/ATP IL-1B secretion, AlphaLISA, 16 h; stronger effect = lower value. activity change, % at 57.5 µM. hit rate 4.7% among 360,000. AID 743279; in the data active means activity change below about -50%; inconclusive means mostly about -30% to -49%
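THP-1 cells pretreated 1 hr with compounds (up to 57.5 uM final), then stimulated with LPS (250 ng/mL final) plus ATP (1.25 mM final); secreted IL-1B measured by AlphaLISA after 16 hr, decreased signal indicating inhibition.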
RORgamma inh = inhibitors of mouse ROR gamma transcriptional activity | Potency, µM (series often up to 53.6 µM), inactives show at the highest dose activity change, negative = inhibition, most hits filed as inhibitors | hit rate 5.4% among 310,000 | AID 2551 | Drosophila S2 Gal4-RORgamma UAS-luciferase reporter, 20 h | P51450; further: potency means the concentration at half of the fitted maximal effect; nearly all actives have a fitted effect of over 60% in size
Target sequence (P51450 whole entry, looked up, the tested form may be a part): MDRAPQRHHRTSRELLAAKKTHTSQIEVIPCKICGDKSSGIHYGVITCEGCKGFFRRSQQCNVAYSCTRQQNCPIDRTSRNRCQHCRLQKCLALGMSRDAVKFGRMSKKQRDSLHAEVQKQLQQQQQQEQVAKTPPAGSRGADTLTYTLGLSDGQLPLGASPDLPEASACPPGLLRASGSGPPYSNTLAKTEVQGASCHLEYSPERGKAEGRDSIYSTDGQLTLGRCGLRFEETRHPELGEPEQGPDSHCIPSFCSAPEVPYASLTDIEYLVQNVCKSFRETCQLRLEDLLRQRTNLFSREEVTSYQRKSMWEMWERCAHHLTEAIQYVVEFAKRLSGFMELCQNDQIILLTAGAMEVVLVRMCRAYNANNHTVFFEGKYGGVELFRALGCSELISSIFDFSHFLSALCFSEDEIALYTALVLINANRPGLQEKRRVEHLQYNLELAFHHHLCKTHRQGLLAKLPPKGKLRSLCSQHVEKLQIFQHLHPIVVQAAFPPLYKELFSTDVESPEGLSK
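Stable Schneider cell line, Gal4 DNA-binding domain fused to ROR gamma, UAS-luciferase. Cmpd 1 hr RT → CuSO4 700 uM final → 20 hr RT → luciferase reagent 10 min → luminescence.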
TDP1 cell noCPT = qHTS for Inhibitors of human tyrosyl-DNA phosphodiesterase 1 (TDP1): qHTS in cells in absence of CPT | hit rate 15% among 420,000 | DT40 Tdp1-/- hTDP1 cells, no CPT, ATP luminescence, 48 h | Potency, µM (titrated, usually from 46.2 µM), without a hit: at the highest dose activity change, negative = growth inhibition, hits mostly inhibitors; further: potency means the concentration at half of the fitted maximal effect; nearly all actives have a fitted effect of over 55% in size
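Seeded 400 DT40-hTDP1 cells/well (vehicle DMSO, no 20 nM CPT); pinned compounds; ≥48 hr at 37 °C; CellTiter-Glo luminescence as viability measure.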
DT40 TDP1 CPT = growth inhibition of DT40 Tdp1-/-;hTDP1 cells with camptothecin (screen for TDP1 inhibitors). chicken DT40 Tdp1-/-;hTDP1 cells + 20 nM CPT, ATP luminescence, 48 h. AID 686979. hit rate 12% among 420,000. Potency, µM (doses to about 46.2 µM), for the others: at the top dose activity change, negative = growth inhibition, usual class: inhibitors; further: potency means the concentration at half of the fitted maximal effect; nearly all actives have a fitted effect of over 55% in size
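Chicken DT40 Tdp1-/- cells stably complemented with human TDP1 were seeded at 400 cells/well in medium containing 20 nM camptothecin, exposed to pin-transferred compounds, and grown at 37 °C for at least 48 hr. Viability was read as ATP luminescence.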
Starred values were filed as active, the others as inactive; ? = inconclusive; · = not tested or not shown; [ ] = another dose, or the depositor's remark. Sampled rows, rich in hits. Any-hit rate of the full collection: about 18%. Unless noted, the call rests on the fitted dose curve; in most records, active means well fitted curve in the direction sought with a large enough effect; inconclusive means small, poorly fitted or top-dose-only effect, or another doubt; inactive means no such curve, though single readings can be large; an effect the other way counts as inactive or inconclusive. Unless noted, on the % scale 0 is the no-effect control and ±100 the full control effect.

SMILES	Gal4-VP16 FLuc	LDHA block	IL-1B inflam inh	RORgamma inh	TDP1 cell noCPT	DT40 TDP1 CPT
Cc1cc(C)c(NC(=O)c2ccc3c(c2)NC(=O)C(C)S3)c(C)c1 (configuration not stated)	·	-4	14	·	-15%	-29%
Cc1ccc(N(C(=O)CCl)C(C(=O)NC2CCCCC2)c2cccnc2)cc1C (configuration not stated)	?	-8	-100*	11µM*	1.6µM*	1.8µM*
O=C(O)c1ccc(/C=C/c2ccc3ccccc3n2)cc1	·	13	·	·	·	·
S=C(c1ccccc1)N1CCN(c2ccccc2)CC1	·	-6	-17	·	9%	19%
COc1ccc(S(=O)(=O)NCCc2nnc3ccc(SCc4ccccc4Cl)nn23)cc1	·	1	·	·	·	·
CC(C)(C)C(=O)NC(=S)Nc1ccccn1	?	-6	-3	13µM*	-28%	3%
CCCN(CC(=O)Nc1ccccc1C)C(=O)C1CCN(c2ncnc3sc(C)c(C)c23)CC1	·	-2	-14	·	10µM*	21µM*
COc1cc(-c2nc3ccccc3s2)ccc1OC(C)C	·	-4	·	·	·	·
CCOC(=O)c1c(NC(=O)Cc2ccccc2)sc2c1CCN(C)C2	-26%	4	?	36%	13µM*	?
Nc1c(C(=O)O)sc2nc3c(cc12)CCCC3	-9%	0	55	-22%	-11%	3%
OC(CN1CCN(c2cccc(Cl)c2)CC1)c1ccccc1 (configuration not stated)	0%	-1	32	12%	-8%	-22%
Cc1ccc(C(=O)Nc2cccc(C(=O)O)c2)cc1	18µM*	2	11	5µM*	-15%	-27%
CCCN1C2CCCC1CC(NC(=O)Nc1ccc(C(C)C)cc1)C2 (configuration not stated)	12%	2	11	-37%	?	23µM*
CN1CCN(c2nc(Nc3cccc(C(F)(F)F)c3)nc(N3CCOCC3)n2)CC1	-5%	2	-59*	-33%	?	?
O=C(c1cnsn1)N1CCC(CO)(Cc2cccc(F)c2)CC1	3%	-4	-10	14%	-24%	4%
CN(C)CC(NS(=O)(=O)c1ccccc1F)c1ccccc1 (configuration not stated)	·	11	·	·	·	·
CCN(CC)Cc1c(O)ccc2c(=O)c(-c3ccccc3)coc12	9%	2	-12	26%[1.91 µM]	?	9.2µM*
Cc1ccc(S(=O)(=O)N2CCCCC2)cc1NC(=O)CNc1ccc(C(F)(F)F)cc1	·	-4	?	·	?	?
Cc1nc([N+](=O)[O-])c(N2CCN(Cc3ccccc3)CC2)n1Cc1ccccc1	6%	-8	?	-5%	?	?
Cc1ccc(S(=O)(=O)N2CCN(C(C(=O)O)c3c[nH]c4cc(Cl)ccc34)CC2)cc1 (configuration not stated)	·	-7	·	·	·	·
COc1ccc(/C=N/NC(=O)c2cc(-c3cccn3C)n[nH]2)cc1OC	4%	-7	?	19%	18µM*	?
CCOC(=O)C1=C(C)NC2=C(C(=O)CCC2)C1c1cccnc1 (configuration not stated)	7%	-3	3	-12%	-6%	-11%
CCCn1c(N)c(C(=O)CSc2nnc(Cc3ccccc3)o2)c(=O)n(C)c1=O	?	-8	79	?	23µM*	?
O=C(CCSCc1cccc(Cl)c1)NCCc1ccc(Cl)cc1	5%	4	-21	9%	?	-25%
CCCCCC(=O)Nc1ccc(N2CCN(CC)CC2)c(Cl)c1	?	1	-7	44%	?	35µM*
SMILES	Gal4-VP16 FLuc	LDHA block	IL-1B inflam inh	RORgamma inh	TDP1 cell noCPT	DT40 TDP1 CPT
O=C(CSc1nnc(-c2cccs2)n1-c1cccc(Cl)c1)c1cccc2c1OCCO2	4%	-11	-1	-16%	16µM*	?
COc1cc(/C=C/C(=O)OCC(=O)Nc2cc(S(=O)(=O)N3CCOCC3)ccc2Cl)cc(OC)c1OC	·	0	-26	·	?	?
COc1ccc(-c2noc(-c3ccccc3C(=O)Nc3cccnc3)n2)cc1	6%	1	-1	?	?	?
CSCCC(NS(=O)(=O)c1cccc(C(F)(F)F)c1)C(=O)N(C)CCOc1ccc(Cl)cc1 (configuration not stated)	·	-2	-57*	·	?	?
Cn1c(=O)c2c(ncn2CCNc2cccc(Cl)c2)n(C)c1=O	·	-7	·	·	·	·
Clc1cccc(Cl)c1/C=C/c1ccn[nH]1	-7%	-1	-2	-44%	10µM*	18µM*
CCOC(=O)CC(=O)CSc1nc2c(c(C)c1C#N)CCC2	?	1	11	?	7.3µM*	15µM*
C=CC(C1=CC(=O)C(OC)=CC1=O)c1ccccc1 (configuration not stated)	?	·	·	?	2.9µM*	3.7µM*
COc1ccccc1-c1cc(SC)c(C#N)c(=O)o1	?	-7	?	?	5.8µM*	3.7µM*
COc1cccc(/C=C/c2nc(C#N)c(NCCc3ccccc3)o2)c1	·	4	·	·	15µM*	?
COc1ccc(N(C(=O)c2snc(C(N)=O)c2N)C(C(=O)NC2CCCC2)c2cccs2)c(OC)c1 (configuration not stated)	-9%	-8	0	?	21µM*	?
Cc1ccc(S(=O)(=O)NCc2ccccc2)cc1C(=O)N1CCCCC1	3%	-4	3	6%	2%	-6%
O=C(c1cc(-c2ccc(Cl)cc2)n(-c2ccc(Cl)c(Cl)c2)n1)N1CCOCC1	?	-5	?	2.2µM*	?	?
COc1ccc(/C=N/NC(=O)c2csc(-n3nc(C)cc3C(F)(F)F)n2)cc1	-2%	-3	-16	12%	21µM*	?
CSc1cccc(NC(=S)N2CCC(c3ccccc3)C2)c1 (configuration not stated)	?	-7	?	?	16µM*	-17%
CCOC(=O)c1ccc(NS(=O)(=O)c2ccc3c(c2)CCCN3C(C)=O)cc1	·	-3	45	38%[0.365 µM]	?	-20%
COC(=O)c1[nH]c2cc(OC)ccc2c1NC(=O)CN1CCCCC1C (configuration not stated)	·	9	·	·	·	·
O=C(CSc1nc2ccccc2n1Cc1ccccc1F)NCc1ccccc1	·	-2	·	·	16µM*	?
Cc1ccc(-c2noc(CCC(=O)NCCN3CCN(Cc4ccccc4)CC3)n2)cc1	?	0	-30	37%	18µM*	?
CC(OC(=O)c1ccc(CO)cc1)C(=O)c1c[nH]c2ccccc12 (configuration not stated)	·	2	·	·	·	·
CCN(Cc1ccc(OC)c(F)c1)C(C)c1nnc(-c2ccc(F)cc2)o1 (configuration not stated)	·	4	·	·	·	·
CCCCOc1ccc(C(=O)NNC(=S)NC(=O)CC)cc1	?	-5	-96*	-29%	2.6µM*	4.6µM*
COc1cc2[nH]c(=O)n(CCC(=O)N3CCN(c4ccc(Cl)cc4)CC3)c(=O)c2cc1OC	·	1	·	·	-25%	-21%
CCCCCCCC(=O)N/N=C(/C)c1c(O)cc(C)oc1=O	22µM*	6	2	8.9µM*	?	?

Source: PubChem
